In publication PMC5540273 (PLoS ONE, 2017):

How the values were obtained:
Details in all cases: concentration: 1 μM, replicates: in singlicate; n = 1
WNK4 = system: WNK4
YANK1 = system: T1, YANK1
T1 construct: gene STK32A

YANK2 = system: T2, YANK2
T2 construct: gene STK32B

YANK3 = system: T3, YANK3
T3 construct: gene STK32C

YES = system: T4, YES
T4 construct: gene YES1

YSK1 = system: T5, YSK1
T5 construct: gene STK25

YSK4 = system: T6, YSK4
T6 construct: gene MAP3K19

ZAK = system: ZAK
ZAP70 = system: ZAP70
p38-alpha = system: T7, p38-alpha
T7 construct: gene MAPK14

p38-beta = system: T8, p38-beta
T8 construct: gene MAPK11

p38-delta = system: p38-delta
p38-gamma = system: T9, p38-gamma
T9 construct: gene MAPK12
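Also: KINOMEscan kinase panel screen.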

| Compound | %Inh (WNK4) | %Inh (YANK1) | %Inh (YANK2) | %Inh (YANK3) | %Inh (YES) | %Inh (YSK1) | %Inh (YSK4) | %Inh (ZAK) | %Inh (ZAP70) | %Inh (p38-alpha) | %Inh (p38-beta) | %Inh (p38-delta) | %Inh (p38-gamma) |
| --- | --- | --- | --- | --- | --- | --- | --- | --- | --- | --- | --- | --- | --- |
| Nc1n[nH]c2nnc(-c3ccccc3)cc12 [SB-517389] | 0% | 13% | 0% | 21% | 16% | 0% | 75% | 24% | 0% | 0% | 0% | 39% | 0% |
| CN1c2ccc(-c3ccc(C(=O)NCCO)cc3)cc2-c2[nH]ncc2S1(=O)=O | 0% | 0% | 0% | 0% | 12% | 13% | 8% | 20% | 0% | 0% | 4% | 9% | 10% |
| O=C(Nc1ccccc1F)NC1CCN(c2ccnc(Nc3ccc(F)cc3)n2)C1 (centres unmarked) [GSK1379722] | 28% | 0% | 6% | 21% | 14% | 2% | 28% | 0% | 0% | 6% | 0% | 38% | 0% |
| COC(=O)c1c(-c2ccccc2)c2cc(Cl)ccc2c(=O)n1Cc1ccc(S(C)(=O)=O)cc1 | 27% | 0% | 15% | 0% | 0% | 0% | 2% | 5% | 0% | 17% | 0% | 21% | 23% |
| COc1ccc(NC(=O)Nc2ccc(C)c(-c3ccc(C(=O)Nc4ccncc4)cc3)c2)cc1 [GSK1398475] | 0% | 0% | 0% | 7% | 13% | 13% | 9% | 6% | 0% | 60% | 0% | 37% | 0% |
| Cl.Fc1ccccc1COc1ccc(Nc2ncnc3ccc(-c4nnc(C(F)(F)F)o4)cc23)cc1Cl [GW424170] | 0% | 3% | 0% | 3% | 5% | 0% | 0% | 1% | 0% | 0% | 0% | 29% | 17% |
| Cc1cccc(-c2nc(Nc3ccc4[nH]nnc4c3)c3ccccc3n2)n1 [GW867587] | 0% | 0% | 0% | 1% | 0% | 0% | 0% | 0% | 0% | 0% | 0% | 0% | 0% |
| Cn1ccc2ncnc(Nc3ccc(Oc4cccc(Cl)c4)c(Cl)c3)c21 | 34% | 0% | 14% | 17% | 0% | 0% | 11% | 30% | 0% | 17% | 22% | 40% | 8% |
| FC(F)(F)c1cc(Nc2nccc(-c3c(-c4ccc(Cl)cc4)nn4ncccc34)n2)ccc1Cl [GW829351] | 0% | 0% | 0% | 4% | 0% | 0% | 0% | 0% | 0% | 43% | 0% | 0% | 0% |
| CCC(CC)(CC)n1cnc2c(N)ncnc21 [SKF-97620] | 23% | 18% | 12% | 9% | 0% | 0% | 31% | 0% | 29% | 3% | 8% | 0% | 1% |
| COc1cc2ncnc(Nc3ccc(OCc4ccccc4Br)c(Cl)c3)c2cc1OC.Cl [GI261590] | 52% | 0% | 0% | 21% | 31% | 0% | 33% | 33% | 19% | 63% | 0% | 54% | 0% |
| O=C(CCO)NCCn1ccc2ncnc(Nc3ccc(Oc4cccc(C(F)(F)F)c4)c(Cl)c3)c21 | 0% | 0% | 0% | 0% | 0% | 0% | 0% | 0% | 0% | 0% | 0% | 10% | 5% |
| CSc1nn2c(=O)cc(N3CCOCC3)nc2n1Cc1cccc(Cl)c1Cl [GSK2347225] | 0% | 16% | 7% | 19% | 31% | 12% | 0% | 0% | 0% | 0% | 0% | 59% | 16% |
| Cc1cc(N2CCC(NS(=O)(=O)c3ccc(F)cc3)CC2)nc(Nc2cccc(C#N)c2)n1.O=C(O)C(F)(F)F [GSK1653537] | 0% | 2% | 1% | 29% | 0% | 22% | 0% | 0% | 0% | 0% | 0% | 8% | 0% |
